Bioassay records deposited in PubChem BioAssay by National Center for Advancing Translational Sciences (NCATS).
Shiga inhibitor – Shiga toxin inhibition; Vero cells, Shiga toxin protein synthesis inhibition reporter; inhibition, % at 38.7 µM; hit rate 9.2% among 290,000; in the data active = inhibition mostly above about 28%, no sharp cut-off; inactive = mostly below about 43%; also: 0% is about no effect
HCV inh – blocks hepatitis C virus | Huh7.5.1 HCVcc-Cre infection, luciferase reporter, 44 h | Potency, µM (series often up to 41.8 µM), for the others: at the highest dose activity change, negative = inhibition, usual class: inhibitors | AID 651820 | hit rate 3.4% among 340,000; also: potency is read from the fitted curve at half-maximal effect; % is scaled to controls: 0 for no effect and ±100 for the full control effect
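Antiviral activity was scored by luciferase reporter output from cells infected with HCVcc-Cre (~0.5 moi) in presence of compound, 44 h infection period, cells seeded 1,000/well 4 h prior.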
Pf growth 96h – P. falciparum growth inhibition at 96 hour, primary screen for plastid delayed-death inhibitors. P. falciparum luciferase reporter growth, 96 h. Potency, µM (highest dose often 28.7 µM), inactives show top-dose activity change, negative = inhibition, most hits filed as inhibitors. hit rate 6.9% among 320,000. AID 504834; also: potency is read from the fitted curve at half-maximal effect; % is scaled to controls: 0 for no effect and ±100 for the full control effect
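P. falciparum expressing integrated firefly luciferase, in erythrocytes at 2% hematocrit, 0.05% parasitemia, incubated with compounds 96 h at 37 C, 5% CO2. Growth inhibition read as loss of luminescence; two-generation exposure targets delayed-death apicoplast inhibitors.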
HCMV inh – human cytomegalovirus inhibition; HFF cells, HCMV-luciferase reporter, 72 h; stronger effect = lower value; activity change, negative = inhibition, % at 57.5 µM; hit rate 4.5% among 410,000; AID 1259415; in the data active = activity change below about -60%; inconclusive = no clear call, values can overlap the other calls; inactive = above about -39%; also: % is scaled to controls: 0 for no effect and ±100 for the full control effect
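Inhibition of viral replication was scored as loss of reporter luminescence in HFFs infected with HCMV-luciferase (MOI 1 PFU/cell) for 72 h; compounds tested at 2 doses, normalized to buffer and Salinomycin controls.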
Pf growth 48h – P. falciparum growth inhibition at 48 hours (one generation). P. falciparum luciferase growth in erythrocytes, 48 h. Potency, µM (titrated, usually from 28.7 µM), without a hit: at the highest dose activity change, negative = inhibition, most hits filed as inhibitors. hit rate 5.9% among 310,000. AID 504832; also: potency is read from the fitted curve at half-maximal effect; % is scaled to controls: 0 for no effect and ±100 for the full control effect
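Compounds are pin-transferred into medium, infected erythrocytes (2% hematocrit, 0.1% parasitemia final) are added, and plates sit one parasite generation at 37 C in 5% CO2. Detection reagent is then added and luminescence measured.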
Cycloheximide cs – affects cycloheximide protein synthesis inhibition readout, counter-screen; cell reporter, cycloheximide protein synthesis inhibition counterscreen; max response, %; AID 2314; hit rate 12% among 300,000; in the data active = max response mostly above about 13%, no sharp cut-off; inactive = mostly below about 14%; also: read at 38.3 µM for the half of the compounds with a filed dose; 0% is about no effect
An asterisk follows results filed as active; ? = inconclusive; / = no result shown; ! = a repeat was not active; [ ] = dose if it differs, or a comment. An excerpt weighted towards active compounds, which were near 21% of everything screened. Unless noted, calls follow the shape of the dose curve; as a rule, active = well fitted inhibition curve with a large enough effect; inconclusive = small, poorly fitted or top-dose-only effect, or another doubt; inactive = no such curve, though single readings can be large or run the other way.

SMILES | Shiga inhibitor | HCV inh | Pf growth 96h | HCMV inh | Pf growth 48h | Cycloheximide cs
Cc1cc(C(=O)COC(=O)COc2ccccc2C#N)c(C)n1CC1CCCO1 (centres undefined) | / | 11% | 15% | 0 | 12% | /
Cc1ccccc1Nc1c(-c2ccc(N3CCOCC3)cc2)nc2ncccn12 | 17 | -18% | 3% | -9 | -5% | 16
CC1CCN(CCCOc2ccc(OCc3ccccc3)cc2)CC1 | 81* | ? | ? | -30 | 22% | 24*
COc1ccc(CN=C2Nc3ccccc3CS2)cc1 | 60 | -6% | 353% | 52 | 107% | 30*
Cc1[nH]c2ccccc2c1/C=N/Nc1ccccn1 | 49 | / | 10µM* | -14 | 0% | 15
OCCNc1nc(Nc2ccc(Br)cc2)nc2ccccc12 | 20 | ? | ? | -34 | 0.93µM* | 12
Cc1ccc2nc3c(cc(C(=O)NCCN4CCOCC4)c(=N)n3CCCN3CCOCC3)c(=O)n2c1 | -5 | 10% | ? | / | 12µM* | -6
O=C(Nc1ccc(CSc2ccccc2)cc1)c1ccccc1 | 7 | 6% | -1% | -17 | -1% | -2
C/C=C/c1ccc(OCCCn2cncn2)c(OC)c1 | 27 | ? | 6% | 14 | 27% | 11*
CSc1nnc2c(n1)OC=Nc1ccc(Br)cc1-2 | 57 | 8% | -1% | 5 | -10% | -1
COC(=O)N1[C@H](Cc2ccccc2)C=C[C@]1(C)C(=O)NCc1ccccn1 | -5 | -10%[8.37 µM] | -9% | / | 29% | 0
CCC(C)NC(=O)Cn1nc(Cc2ccncc2)c2ccccc2c1=O (centres undefined) | 22 | 8% | 6.6µM* | 3 | -9% | 1
O=C1Nc2cc(Cl)c(Cl)cc2N(O)N1c1ccccc1 | 20 | 0% | 18% | -30 | / | 30*
CC(C)c1onc(C(=O)NCc2cccs2)c1[N+](=O)[O-] | -5 | 12% | -11% | -68* | -29% | 17
CN(c1ccccc1)S(=O)(=O)c1cccc(NC(=O)c2cccc(C#N)c2)c1 | / | 10µM* | ? | 0 | 13µM* | /
CCN(Cc1ccccc1)C(=O)CCc1nc(CN2CCN(C(=O)c3ccc([N+](=O)[O-])cc3)CC2)no1 | -2 | -29% | ? | 10 | -15% | 2
O=C(NCc1ccc2c(c1)OCO2)c1cccc(Cl)c1 | -2 | -1% | / | -1 | 29% | 7
CC(C)(C)OC(=O)N1CCN(c2ccc(NC(=O)c3ccco3)cc2)CC1 | 14 | -19% | 2% | -40 | 7.4µM* | 7
CCOc1ccc(S(=O)(=O)N(C)c2ccc(OCC(=O)Nc3ccccc3F)cc2)cc1 | / | ? | ? | 12 | -3% | /
CCOC(=O)c1c(NC(=O)c2c(-c3ccccc3)noc2C)sc(C)c1-c1ccccc1 | -5 | 7.1µM* | 6.6µM* | -102* | / | -6
O=C(COC(=O)[C@H](Cc1ccccc1)NC(=O)c1ccco1)Nc1ccccc1OC(F)F | / | 11% | / | 8 | / | /
O=C(O)CCC(=O)Nc1cccc(-c2nnc(-c3ccccc3)o2)c1 | 14 | 14% | ? | -25 | 21% | 11
Cc1ccc(Oc2ccc(Oc3ccc(C)cc3)nn2)cc1 | -15 | 12% | 109% | 5 | 90% | -6
O=C(Cc1ccccc1)NCC1COc2ccccc2O1 (centres undefined) | / | 18% | / | 54 | / | /
O=C(CN1CCOCC1)Nc1ccc(N2CCN(c3ccccc3)CC2)c(F)c1 | 8 | 4% | 16% | -2 | 175% | -2
SMILES | Shiga inhibitor | HCV inh | Pf growth 96h | HCMV inh | Pf growth 48h | Cycloheximide cs
COc1ccc(OC)c(NS(=O)(=O)c2ccc(NC(=O)c3ccc(NS(C)(=O)=O)cc3)cc2)c1 | -5 | ? | 129% | -83* | -7% | -4
Cn1cc(CNC(=O)c2sc3cccc(Cl)c3c2Cl)cn1 | -1 | ? | -21% | 11 | 5% | -3
O=[N+]([O-])c1ccc(OCn2cncn2)cc1 | / | 17% | 71% | 4 | -6% | /
Cc1ccc(NC(=O)CSc2nnnn2C)cc1S(=O)(=O)N1CCCCC1 | / | / | / | -9 | / | /
Cc1ccc(O)c(NC(=O)c2cc(-c3ccc(F)cc3)on2)c1 | 41 | 0% | -13% | -15 | 105% | 41*
Cc1cc(C)c(S(=O)(=O)c2cccc(Br)c2C)c(=O)[nH]1 | -1 | -10% | 25% | 17 | 16% | 8
CON(C)C(=O)/C=C/c1ccc([B-](F)(F)F)cc1 | / | -8%[8.37 µM] | / | 27 | / | /
Cc1sc(NC(=O)CSc2nnc(-c3ccc(F)cc3)o2)c(C#N)c1C | 16 | -13% | 9.3µM* | 9 | -13% | 6
COc1ccc(-c2cc3ccc(OCC(C)=O)cc3oc2=O)cc1 | 127* | ? | 230% | 72 | 232% | 57*
CC1=NN(C(N)=S)C(=O)C1N=Nc1ccccc1O (centres undefined) | 16 | 15% | -19% | 30 | 41% | 15*
CC(=O)Nc1ccc(NC(=O)CSc2ncc(C(=O)Nc3ccc(F)cc3)c(=O)n2C)cc1 | / | 9% | 36% | 3 | 3% | /
COc1ccc(CCN2CC(C(=O)NCCN3CCCC3=O)CCC2=O)cc1 (centres undefined) | -2 | -4% | 5% | 3 | ? | -3
O=[N+]([O-])c1cnccc1Nc1ccccc1 | -12 | 2% | -11% | -13 | / | -5
CCOC(=O)c1ccccc1NC(=O)CN(c1ccccc1)S(=O)(=O)N(C)C | 19 | -6% | / | 2 | 3.3µM* | 11
Cc1nc2ccc(NC(=O)c3cncc(Br)c3)cc2s1 | 102* | ? | ? | ? | ? | 32*
NS(=O)(=O)c1ccc(CCNC(=O)Cc2ccc(S(=O)(=O)N3CCOCC3)s2)cc1 | / | -7% | -9% | 1 | ? | /
Cc1c(-c2ccccc2)[nH]n2c(=O)c3c(nc12)CCCC3 | 44* | -22% | ? | -13 | ? | 29*
CCc1cc(=O)oc2c(C)c(OCC(=O)N3CCCc4ccccc43)ccc12 | -16 | ? | / | -33 | 12µM* | -3
O=C(/C=C/c1cccs1)N1CCOCC1 | 26 | 28% | 35% | 83 | 14% | 0
Cc1ccc(N2C(=O)CSC23C(=O)N(CC(=O)NCCc2ccccc2)c2ccccc23)cc1 (centres undefined) | / | / | / | 14 | / | /
O=C(Nc1ccccc1Cl)c1cccc(NC(=O)C2CCCC2)c1 | 2 | ? | 1% | -38 | -16% | 12*
COc1ccc(OCC(=O)Nc2ccc3c(c2)nc(CCN2CCOCC2)n3C)cc1 | 14 | 19% | 3%[5.75 µM] | -16 | ? | -2
Cc1cc(=O)[nH]c(NN=C2C3CC4CC(C3)CC2C4)n1 | 27 | 5% | ? | 12 | 8% | 18*
Cc1cc(N(C)C)nc(Nc2ccccc2)n1 | / | ? | 12µM* | -17 | 13µM* | /
C[C@@H](C(=O)Nc1ccc2c(c1)OCCO2)n1c(=O)[nH]c2ccccc2c1=O | 147* | 15% | 407% | -70* | 259% | 49*
COc1ccc(COc2ccc(S(=O)(=O)N3CCCC3)cc2C(N)=O)cc1F | -3 | ? | ? | 38 | -32% | -7
Cc1ccc(NC(=O)c2ccc3ncsc3c2)cc1S(=O)(=O)N(C)C | 146* | / | 245% | 133 | 121% | 70*
